This passage reports outcome, Potency and max response results from PubChem BioAssay (NCATS).

Records with an inconclusive call do not appear. Unmarked numbers belong to inactive results. The source made the active and inactive calls. Calls come from the whole dose curve; as a rule, active = well fitted curve in the direction sought with a large enough effect; inconclusive = small, poorly fitted or top-dose-only effect, or another doubt; inactive = no such curve, though single readings can be large; an effect the other way counts as inactive or inconclusive.

Test [1] relates to CRL-7250. As to the kind of experiment: Cytotoxic Profiling of Annotated Libraries Using Quantitative High-Throughput Screening (AID 1296008). For max response: % is set by controls: 0 for no effect and ±100 for the full control effect. Note: nearly all actives have a fitted effect of over 60% in size. Note: potency is the fitted concentration of half-maximal effect. Particulars: Five cell lines viability, CellTiter-Glo ATP luminescence, 48-72 h; max response: stronger effect = lower value. The method, boiled down: (§1)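 Compounds were pin-transferred onto cells and incubated 48 or 72 hr at 37 degree Celsius, 95% humidity. CellTiter-Glo was added, plates sat 10 min at room temperature, then ATP-coupled luminescence was imaged as the viability read-out.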
On the technique in general: ATP-based viability assays read luminescence as a measure of living cells.

The test system of test [2] is HEK293. The test is described as above. Particulars: Five cell lines viability, CellTiter-Glo ATP luminescence, 48-72 h; max response: stronger effect = lower value. In outline:
as §1

Test [3] relates to HaCat. Described as above. Particulars: Five cell lines viability, CellTiter-Glo ATP luminescence, 48-72 h; max response: stronger effect = lower value. In outline: as §1
For test [4], the system named is NIH3T3. The test is described as above. Particulars: Five cell lines viability, CellTiter-Glo ATP luminescence, 48-72 h; max response: stronger effect = lower value. In outline: as §1
For test [5], the system named is HACAT. Kind of test: qHTS assay to identify novel small-molecules to repurpose for Merkel cell carcinoma treatment (AID 1296009). Note: nearly all actives have a fitted effect of over 60% in size. Particulars: MCC and control cell lines, CellTiter-Glo viability, 72 h; at 44.8 µM (top of the series) unless noted. In outline: (§2)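 Luminescence from CellTiter-Glo, read 10 min after addition at room temperature, reported viability following a 72 hr, 37 degree celsius treatment with NPC or MIPE compounds in titration; values normalized to plate controls.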

In test [6] the test system is CAOV3. Kind of test: Primary qHTS to identify gynecologic anti-cancer compounds using libraries of approved drugs and bioactive compounds (AID 1345084). Note: nearly all actives have a fitted effect of over 55% in size. Note: potency is the fitted concentration of half-maximal effect. As to conditions: Gynecologic cancer cell panel viability, ATPlite luminescence, 48 h; series mostly up to 57.5 µM. In outline: (§3)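 Five-point cytotoxicity, 48 h drug exposure at 37 C, 5% CO2, on cells seeded 16 h beforehand. ATP content read by ATPlite luminescence.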

For test [7], the system named is Es-2. The description is as above. As to conditions: Gynecologic cancer cell panel viability, ATPlite luminescence, 48 h; series mostly up to 57.5 µM. The method, boiled down:
as §3

In test [8] the test system is HeLa. Described as above. Particulars: Gynecologic cancer cell panel viability, ATPlite luminescence, 48 h; series mostly up to 57.5 µM. In outline: as §3
In test [9] the test system is JEG-3. The description is as above. Particulars: Gynecologic cancer cell panel viability, ATPlite luminescence, 48 h; series mostly up to 57.5 µM. The method, boiled down:
as §3

The test system of test [10] is C33A. Described as above. As to conditions: Gynecologic cancer cell panel viability, ATPlite luminescence, 48 h; series mostly up to 57.5 µM. The method, boiled down: as §3
In test [11] the test system is CASKI. Described as above. Particulars: Gynecologic cancer cell panel viability, ATPlite luminescence, 48 h; series mostly up to 57.5 µM. The method, boiled down: as §3
Test [12] deals with Hek293T. Described as above. Particulars: Gynecologic cancer cell panel viability, ATPlite luminescence, 48 h, control line for the selectivity index; series mostly up to 57.5 µM. In outline: as §3
Test [13] deals with OV90. Described as above. Particulars: Gynecologic cancer cell panel viability, ATPlite luminescence, 48 h; series mostly up to 57.5 µM. The method, boiled down:
as §3

The test system of test [14] is PA-1. The description is as above. Particulars: Gynecologic cancer cell panel viability, ATPlite luminescence, 48 h; series mostly up to 57.5 µM. In outline:
as §3

For test [15], the system named is NIH3T3. As to the kind of experiment: qHTS assay to identify novel small-molecules to repurpose for Merkel cell carcinoma treatment (AID 1296009). Note: nearly all actives have a fitted effect of over 60% in size. Particulars: MCC and control cell lines, CellTiter-Glo viability, 72 h; series mostly up to 44.8 µM. In outline: as §2
In general terms: qHTS replaces the single test concentration by a dilution series.

For `COc1cc(Br)c(S(=O)(=O)Nc2ccc(Cl)c(O[C@@H]3CCN(C)C3)c2)cc1OC`, the call in test [1], in [3] and in test [5] was inactive. For the same compound, in [2], the Potency was 7.31 µM (active). In test [4], the max response was -15.8%. Moreover, the Potency result in test [6], in test [7], in test [8] and in test [9] was “inactive” each time.
`CCOC(=O)[C@@]1(CCCCCCOc2ccc(Cl)cc2)CO1`: the max response in test [1] was -16.7%; in test [3] it was 3.74%; in [4], -15.5%. Also, the Potency in [2] was 8.31 µM (active).
As to `CC[C@@H](Nc1c(Nc2cccc(C(=O)N(C)C)c2O)c(=O)c1=O)c1cc(C(C)C)co1`, the max response in test [1] is 4.29%; in test [2], -14.3%; in test [4], -6.94%. Further, the outcome in test [3] and in test [5] was inactive. The Potency entry in test [10], in test [6], in [11], in test [7], in [8] and in [12] was “inactive” in each case. Also, the Potency result in test [9], in [13] and in test [14] was “inactive” each time.
Consider `CS(=O)(=O)c1ccc(Oc2cc(F)cc(C#N)c2)c2c1[C@H](O)C(F)(F)C2`, for which, in test [1], the call was inactive. In addition, the max response in [2] was 1.03%; in test [3] it was -0.258%; in test [4], -14.9%.
Turning to `CC(/C=C/C(=O)NO)=C\[C@@H](C)C(=O)c1ccc(N(C)C)cc1`, the Potency in [1] was 2.91 µM (active); in test [2] it was 1.16 µM (active); in test [3], 0.92 µM (active); in [4] it was 1.3 µM (active); in test [10], 3.55 µM (active); in [6] it was 4.47 µM (active). For the same compound, the Potency was 1.58 µM (active) in test [11]; 5.62 µM (active) in test [7]; 3.55 µM (active) in [8]; 3.16 µM (active) in test [12]; 1.41 µM (active) in test [9]; 2.24 µM (active) in test [13]. Also, the Potency in [14] was 1 µM (active).
For the compound `CC(=O)OC(C)(C)/C=C/C(=O)[C@](C)(O)[C@H]1C(O)C[C@@]2(C)[C@@H]3CC=C4[C@@H](C=C(O[C@@H]5O[C@H](CO)[C@@H](O)[C@H](O)[C@H]5O)C(=O)C4(C)C)[C@]3(C)C(=O)C[C@]12C` (stereo partly drawn), the compound was called inactive in test [1], in test [3] and in test [4]. The max response in test [2] is -18.4%. In addition, the outcome in [5] was “inactive [at 17.4 µM]”. Further, the Potency result in test [15], in test [10], in [11], in test [7], in test [8] and in [12] was “inactive” in each case. The Potency entry in test [9], in [13] and in [14] was “inactive” each time.
As for `C[C@@H]1CN(CC(=O)N2CC(C)(C)c3ncc(Cc4ccc(F)cc4)cc32)[C@@H](CN2CCOC[C@H]2C)CN1`, the max response in [1] was -4.83%; in [2], -21.9%. Also, the compound was called inactive in [3], in test [4] and in test [5]. Besides, the Potency entry in test [15] was “inactive”.
As to `COC(=O)Nc1cc(Nc2cc(NC3CC3)c3ncc(C#N)n3n2)c(Cl)c(N2CCN(C)CC2)c1`, the Potency is 9.33 µM (active) in [1], 1.32 µM (active) in test [2], 0.741 µM (active) in test [3] and 14.8 µM (active) in test [4].
For `COc1cc(O)cc(OC2OC(CO)C(O)C(O)C2O)c1` (stereo not drawn), the max response in [1] is -0.834%; in test [2], 0.556%; in [3], -5.91%. Also, the call in test [4] was inactive. For the same compound, the Potency result in test [15], in test [10], in [6], in test [11], in [7] and in [8] was “inactive” in each case. Besides, the Potency result in test [12], in [9], in test [13] and in test [14] was “inactive” throughout.
On to `CC(C)(C)c1ccc(C(=O)Nc2cc(Cl)c(Br)cc2C(=O)O)cc1`, for which the max response in test [1] is -0.778%; in test [3], -1.9%; in test [4] it was -19.1%. For the same compound, in test [2], the Potency is 23.1 µM (active). Further, the Potency entry in test [10], in test [6], in test [11], in test [7], in test [8] and in test [12] was “inactive” each time. Also, the Potency result in [9], in [13] and in test [14] was “inactive” each time.
As to `CC[C@H]1CN(c2nc(N)c(C(N)=O)nc2Cl)CCN1C1CCN(Cc2ccc(Cl)cc2)CC1`, the max response in test [1] was 4.79%; in [2] it was -6.38%; in test [4] it was 0.303%. Besides, the result in test [3] and in test [5] was inactive. Also, the Potency result in test [10], in [6], in test [11], in [7], in test [8] and in [12] was “inactive” in each case. The Potency entry in test [9], in test [13] and in test [14] was “inactive” each time.
Turning to `CC(C)C[C@@H]1NC(=O)[C@@H]2C[C@@]34C[C@@H]5[C@@]6(C)CCCC(C)(C)C6CC[C@@]5(C)N(c5ccccc53)[C@H]4N2C1=O` (stereo partly drawn), the Potency is 0.502 µM (active) in test [1] and 0.796 µM (active) in test [2]. In addition, in test [3], the result was inactive. Further, the max response in test [4] was -3.44%. Besides, the outcome in test [5] was “inactive [at 17.4 µM]”. Further, the Potency result in [6] and in [8] was “inactive” throughout.
Turning to `CNc1cc2[nH]c(=O)n(-c3ccc(NC(=O)NS(=O)(=O)c4ccc(Cl)s4)cc3)c(=O)c2cc1F`, the result in test [1], in [3] and in test [5] was inactive. Moreover, the max response was -0.0272% in test [2] and 2.24% in [4]. Also, the Potency result in test [10], in test [6], in test [11], in test [7], in test [8] and in test [12] was “inactive” in each case. The Potency entry in test [9], in test [13] and in [14] was “inactive” throughout.
For `C1=C/COCc2cc(ccc2OCCN2CCCC2)Nc2nccc(n2)-c2cccc(c2)COC/1`, the Potency in [1] was 6.51 µM (active); in [2], 2.06 µM (active); in test [3], 5.8 µM (active); in test [4], 4.11 µM (active); in test [10] it was 11.2 µM (active); in test [6] it was 11.2 µM (active). Besides, the Potency in test [11] is 3.55 µM (active); in test [7] it was 14.1 µM (active); in [8] it was 3.98 µM (active); in test [12], 7.94 µM (active); in [9] it was 11.2 µM (active); in [13] it was 17.8 µM (active). In addition, in test [14], the Potency was 2.82 µM (active).
For the compound `CC(C)c1cc2c(N3CCN(C4=NCC(C)(C)S4)CC3)ncnc2s1`, the Potency was 3.66 µM (active) in test [1] and 1.3 µM (active) in [2]. Moreover, the compound was classed as inactive in test [3] and in test [5]. Moreover, the max response in [4] was -29.7%. The Potency result in test [6], in test [11], in test [7], in [8] and in test [9] was “inactive” each time.
